This is an account of results in PubChem BioAssay (EPA / NIEHS).

SMILES strings stand for the structures. Records with an inconclusive call do not appear. Calls of active or inactive are those of the source. Rule for the calls: active = hit-call score of the fitted dose curve at least 0.9, where 1 is the maximum; inconclusive = response in the unintended direction; inactive = score below 0.9.

A short description of this assay: TOX21_p53_BLA_p3_viability: Viability Assessment in the Tox21 HCT-116 p53 Agonism Beta-lactamase Assay, Phase 3 (AID 2283593).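 Note: cells exposed to compound for 16 h before reading.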 Summed up:
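HCT116 cells, 4000/well, dosed 5 h after plating by pin transfer (217-fold dilution from DMSO stock) and incubated 16 h at 37C, 5% CO2. Viability read as ATP luminescence with CellTiter-Glo after 30 min at room temperature.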
As to `C=CC(=O)OCCCCCC`, the compound was called inactive. For the compound `CCOc1ccc(NC(C)=O)cc1`, the compound was classed as inactive. Take `CNC(=C[N+](=O)[O-])NCCSCc1ccc(CN(C)C)o1`: the outcome was inactive. On the same count and under the same terms, next, `O=C(O)c1ccco1`: “inactive”; `CCOC(=O)C(=O)OCC`: “inactive”. Still for that read-out and setting: as for `CCCCCCCCCO`, the entry is “inactive”; as for `Cc1cc(O)c2c(c1)C(=O)c1cc(O)cc(O)c1C2=O`, “inactive”; as for `CN(C)CCCNCCCN(C)C`, “inactive”. Regarding `O=Cc1ccccc1O`, the outcome was inactive. For the compound `CCCCCCOc1ccc(O)cc1`, the result was inactive. Regarding `CCCCCc1cccc(=O)o1`, the compound was classed as inactive.

With `O=S1(=O)CC=CC1`, the result was inactive. Regarding `CCCCCCC(O)CCOC(C)=O` (stereo not given), the outcome was inactive.

As for `CCCO[Si](OCCC)(OCCC)OCCC`, the outcome was inactive. On to `C=CC(C)CCCC(C)(C)O` (stereo not given), for which the call was inactive. On to `CC1(C)CC(N)CC(C)(CN)C1` (stereo not given), for which the outcome was inactive. Consider `CN(C)c1ccc(C=O)cc1`, for which the outcome was inactive. Consider `CC(=O)C1=C(C)[C@@H]2C[C@@]3(C1)[C@H](C)CC[C@H]3C2(C)C`, for which the compound was classed as inactive. For the compound `COc1ccc(OC)cc1`, the outcome was inactive. With `CC/C=C\CCOC(=O)C(C)C`, the compound was called inactive. On to `CCCCCCCCCCCCN1CCOCC1`, for which the outcome was inactive. For `C=CCCCCCCCCC(=O)OCC`, the call was inactive. Turning to `C=C/C(C)=C/C/C=C(\C)CCC=C(C)C`, the result was inactive. For the compound `CCCCCCCC(=O)N(C)C`, the result was inactive. As to `O=S(=O)(O)c1cc(S(=O)(=O)O)c2c(N=Nc3ccccc3)c(O)ccc2c1`, the call was inactive. Consider `OC[C@@H](O)[C@H](O)[C@@H](O)[C@@H](O)CO`, for which the call was inactive.

Turning to `CC(=O)OC(C)(C)C`, the result was inactive. In the case of `C=C1CC/C=C(\C)CC[C@@H]2[C@@H]1CC2(C)C`, the compound was classed as inactive. Regarding `CC(C)C(=O)c1ccccc1`, the call was inactive. For `CC(C)Cc1ccccc1`, the outcome was inactive. Same read-out and setting: next, `CC1=CC[C@@H]2C[C@H]1C2(C)C`: “inactive”. Turning to `O=C(Nc1cccc(Cl)c1)OCC#CCCl`, the AC50 (usually the concentration at which the activity in the assay is half-maximal) was 69.2 µM (active).

Consider `N=C1N=C(N)c2ccccc21`, for which the AC50 is 13.6 µM (active).

Take `CCCCN(CCO)CCO`: the compound was classed as inactive. As to `NCCCOCCOCCOCCCN`, the call was inactive.
